A selection: hits, their analogues and other compounds. The true share with any hit is near 6.8%.
Cy5 interf NS3h: Cy5 fluorescence quenchers or enhancers, artefact control for HCV NS3 helicase inhibitor project, biochemical, ChemBridge library, Cy5 readout | 6% of 16,000 active | Cy5-dT15 DNA with NS3h, fluorescence interference; actives lie on both sides; signal over control mean, under 1 quenches | fluorescence interference ratio at 100 µM | AID 720488, 2013;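 active = compound fluorescence over control fluorescence at most 0.8, a quencher, or at least a set upper limit, an enhancer; inactive = ratio between 0.8 and the set upper limit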
HCV NS3h FP: HCV NS3 helicase inhibitors, primary screen, biochemical, fluorescence polarization, ChemBridge library | Hepatitis C virus NS3 helicase | AID 687043, 2013 | NS3h Cy5-dT15 DNA binding | inhibition, % at 100 µM | 1.6% of 16,000 active;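 active = inhibition above the average over every tested compound plus 3 SD, cut at about 40% in these data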
* hit, by the source's call.

SMILES	Cy5 interf NS3h	HCV NS3h FP
O=C(COc1ccccc1[N+](=O)[O-])Nc1ccc2oc(-c3ccccc3Br)nc2c1	1.06	-19.8
Cc1c(NC(=O)c2ccc(CSc3ccc(Cl)cc3)cc2)c(=O)n(-c2ccccc2)n1C	0.931	-1.6
COc1ccc(/C=C/C(=O)N2CCOCC2)cc1OC	0.626*	12.4
CN(C)c1ccc(/C=C2/C(=O)NC(=O)N(CCCO)C2=O)cc1	0.94	18.9
Cc1ccc(N2C(=O)CC(NC3CCCCCC3)C2=O)cc1 (stereo unspecified)	0.937	-8.6
COc1cc(/C=C2/SC(=NS(=O)(=O)c3ccccc3)NC2=O)c([N+](=O)[O-])cc1OC	0.958	16.4
Cc1ccc(C2=C/C(=C/c3ccc(-c4ccc([N+](=O)[O-])cc4)o3)C(=O)O2)cc1	1	8.7
CC1CCN(CCCCOc2c(Cl)cccc2Cl)CC1	0.794*	-7.1
O=C(Nc1ccc(-c2cnc(-c3ccc(NC(=O)C(F)(F)F)cc3)nc2)cc1)C(F)(F)F	0.902	4.1
Cc1ccc(N2C(=O)CC(NCCCN3CCOCC3)C2=O)cc1 (stereo unspecified)	1.11	25.1
O=C(Nc1ccc(NC(=O)c2ccc3ccccc3c2)cc1)c1ccccc1	1	6.3
CCN1C(=O)/C(=C\c2ccccc2OCCOc2cccc(OC)c2)SC1=S	1	7.1
O=C(NC(=S)Nc1ccc(Cc2ccncc2)cc1)c1ccccc1	0.934	35.5
COc1cccc(NC(=O)CSc2nc3ccccc3o2)c1	0.666*	11.5
COc1ccc(S(=O)(=O)N(CCc2ccccc2)CC(=O)Nc2cccc3ccccc23)cc1	1.09	19.0
O=C1N=c2ccccc2=C1c1sc(=S)n(-c2ccc(F)cc2)c1O	0.991	-5.2
COc1ccc(C(=O)OCCCN2C(=O)c3ccccc3C2=O)cc1	0.616*	8.7
COc1ccc2nc(SCC(=O)NCc3ccccc3)[nH]c2c1	1.03	5.9
O=C(Nc1ccc2oc(-c3ccncc3)nc2c1)c1ccccn1	1.22*	32.6
CCOc1ccc(NC(=O)C(=O)NCC2CCNCC2)cc1	1	3.7
CN1C(=O)/C(=C2/C(=O)N(CC(N)=O)c3ccccc32)SC1=S	0.878	2.9
CCOc1cc(/C=C2/SC(=S)N(Cc3ccccc3)C2=O)ccc1OC(=O)c1cccc([N+](=O)[O-])c1	0.994	15.3
CCOc1ccc(NC(=O)c2ccc(Cl)c([N+](=O)[O-])c2)cc1	0.731*	17.0
COc1ccc(NC(=O)COc2ccc3ccccc3c2)c([N+](=O)[O-])c1	1.09	2.2
O=C1C(=O)N(CC2CCCO2)C(c2ccc([N+](=O)[O-])cc2)C1=C(O)c1ccccc1 (stereo unspecified)	1.05	4.5
SMILES	Cy5 interf NS3h	HCV NS3h FP
Clc1ccc(N2CCN(N=Cc3c(Cl)cccc3Cl)CC2)cc1	0.974	14.4
O=C1N=c2ccccc2=C1c1sc(Nc2ccc(O)cc2)nc1O	0.631*	11.1
O=[N+]([O-])c1ccc2c(c1)ONC(c1ccc(Cl)cc1)=N2	0.669*	22.2
Cc1ccc(NC(=O)c2ccc([N+](=O)[O-])cc2)c(C(=O)c2ccccc2)c1	0.981	4.0
O=C(COc1ccc2ccc(=O)oc2c1)c1ccc(-c2ccccc2)cc1	0.954	33.0
Cc1ccccc1C(=O)Nc1ccc(-c2cnc(-c3ccc(NC(=O)c4ccccc4C)cc3)nc2)cc1	0.751*	17.7
CC(=O)OCCCN1C(=O)c2ccc(S(=O)(=O)c3ccc4c(c3)C(=O)N(CCCOC(C)=O)C4=O)cc2C1=O	1.03	2.8
CCN1C(=O)/C(=C\c2ccc(-c3ccc(I)cc3)o2)SC1=S	0.718*	8.7
CCOC(=O)c1c(NC(=O)COc2ccccc2)sc(C(=O)Nc2cc(C(F)(F)F)ccc2Cl)c1C	1.04	5.2
N#Cc1ccc2c(c1)nc1c3cccc4cccc(c(=O)n21)c43	0.65*	-4.3
COc1ccc(C(=O)Nc2cc(-c3nc4cc(Cl)cc(Cl)c4o3)ccc2C)cc1	0.964	4.1
O=C1C(=Cc2ccc(Br)cc2)C(=O)c2ccccc21	1.01	9.1
Cc1cccc(-c2nc3cc(NC(=O)COc4ccccc4[N+](=O)[O-])ccc3o2)c1	0.524*	14.2
O=C(COc1cccc2ccccc12)NCc1ccccn1	0.914	0.6
Cc1cccc(N2C(=O)c3ccc(C(=O)O)cc3C2=O)c1C	0.944	-4.6
COc1ccccc1-c1coc2cc(OC(=O)c3c(Cl)ccc(Cl)c3OC)ccc2c1=O	1.06	-7.4
COC(=O)c1ccc(NC(=S)NC(=O)c2ccc(OC)cc2)cc1	0.946	21.0
O=C(CN(c1cccc(Cl)c1)S(=O)(=O)c1ccccc1)Nc1ccccc1Cl	1.1	11.8
COc1ccc(C(=O)Nc2cc(C(F)(F)F)ccc2Cl)cc1	1.06	14.6
C/C(=N\OCO/N=C(\C)c1ccc(F)cc1)c1ccc(F)cc1	0.92	9.5
CN(C)/C=C\C=C\C(=O)C1C2CC3CC(C2)CC1C3 (stereo unspecified)	0.943	8.8
COC(=O)c1cc(NC(=O)COc2cc(C)c(Cl)c(C)c2)cc(C(=O)OC)c1	1.06	2.2
COc1ccc(/C=C2/SC(=S)N(CCCC(=O)OCCN(C)C)C2=O)cc1	0.798*	4.1
COC(=O)c1c(C)oc2ccc(OC(=O)c3cccc([N+](=O)[O-])c3)cc12	0.97	15.6
Cc1nnc(Nc2ccc3c(c2)ncn3C)c2ccccc12	1.21*	12.4
SMILES	Cy5 interf NS3h	HCV NS3h FP
CC(C)(CNC(c1ccccc1)c1ccccc1)NS(=O)(=O)c1ccc(Cl)cc1	0.941	2.2
O=[N+]([O-])c1cccc2c1=C1C(Cl)=CC=C1C=2	0.537*	1.2
O=C(c1cc2n(n1)C(C(F)(F)F)CC(c1ccc(F)cc1)N2)N1CCCC1 (stereo unspecified)	0.747*	7.7
COc1ccc(Br)cc1C=C1C(=O)N(C)C(=O)N(C)C1=O	1.08	3.7
O=C(N/N=C\c1ccccc1O)/C(=C\c1ccc2c(c1)OCO2)NC(=O)c1ccccc1	1.1	4.6
O=C(NC(=C(Cl)Cl)S(=O)(=O)c1ccc(Cl)cc1)c1ccccc1	0.788*	1.7
NS(=O)(=O)c1ccc(NC(=O)c2ccc(Oc3ccccc3)cc2)cc1	1.21*	1.2
COc1ccc(N2C(=O)c3ccc(C(=O)Nc4ccccc4I)cc3C2=O)cc1	1.05	8.2
COc1cc(/C=C2/C(C)=C(C#N)c3nc(N)c(C#N)c(C)c32)c([N+](=O)[O-])cc1OC	0.967	46.9*
C=CCc1c(C)nc2cc(-c3cccc(C)c3)[nH]n2c1=O	0.872	13.0
COc1cccc(N2C(=O)c3ccc(C(=O)NN4C(=O)c5ccccc5C4=O)cc3C2=O)c1	1.03	2.2
COc1ccc(C(=O)CSc2nnc(Sc3nc4ccccc4[nH]3)o2)cc1	0.538*	9.6
N#CCCn1cc(/C=N\O)c(-c2ccc(-c3ccccc3)cc2)n1	0.926	12.8
O=C(Nc1ccccc1F)c1ccc2nccnc2c1	1.03	-0.9
Cc1cc(OCC(=O)Nc2cccnc2)cc(C)c1Cl	0.8*	-9.9
COc1cc(/C=N\N2C(=O)CSC2=S)ccc1OCCOc1cc(C)ccc1C(C)C	1.2*	6.3
COc1ccc(C2C(C(C)=O)=C(O)C(=O)N2c2nc3ccccc3s2)c(OC)c1 (stereo unspecified)	1.04	-7.3
Cc1ccc(NC(=O)COc2ccc3ccccc3c2)cc1	1.35*	11.0
O=C1CC(c2cccc(Br)c2)c2cc(Br)c3ccccc3c2N1 (stereo unspecified)	1.06	10.9
C=CCNC(=O)C(=O)Nc1ccccc1OCC	1.03	4.7
Cc1cc(Cl)ccc1OCC(O)CN1CCCC1 (stereo unspecified)	1.08	1.4
CCN(CC)CCNc1ccc(Nc2ccnc3cc4ccccc4cc23)cc1	0.576*	7.3
